# Experimental data from PubChem BioAssay (Tox21).
# Records with an inconclusive call do not appear. Where a call stands in place of a potency, no number is given. Where a structure was tested more than once in an assay, its records may differ in their call. Calls of active or inactive are those of the source. Calls follow the shape of the dose curve; as a rule, active = well fitted cell-killing curve with a large enough effect in the repeat runs; inconclusive = weak or mixed curves, or effect the other way; inactive = flat fitted curve, though single readings scatter.
# Test: qHTS assay to identify small molecule agonists of the sonic hedgehog signaling (Shh) pathway - cell viability counter screen (AID 1259366); also: nearly all actives have a fitted effect of over 50% in size
# Settings: NIH/3T3 Gli1-Luc viability, CellTiter-Fluor, 24 h; series mostly up to 92.4 µM
# Text: National Center for Advancing Translational Sciences [NCATS]
# NIH Chemical Genomics Center [NCGC]
# U.S. Environmental Protection Agency [EPA]
# National Institutes of Environmental Health Sciences [NIEHS]
# National Toxicology Program [NTP]
# U.S. Food and Drug Administration [FDA]
# The sonic hedgehog (Shh) pathway is essential for normal embryonic development. Dysregulation of the Shh pathway can cause severe developmental defects in organs. Therefore chemicals that interfere with the pathway are potential developmental toxicants. A cell line designated 3T3Gli1-Luc (DMB/OARSA/CFSAN/FDA, Laurel, MD), a NIH/3T3 derived clone containing stably integrated Gli1-Luc reporter is used to detect chemical interference of the Shh pathway, by changes in the expression of the firefly Luc gene under the control of the Gli1 transcriptional response element. This cell line was used to screen Tox21 libraries for identifying and prioritizing the potential developmental toxicants that interfere Shh pathway. The cytotoxicity of the compounds was tested in parallel by measuring the cell viability using CellTiter-Fluor assay system (Promega, Madison, WI) in the same wells.
# Tox21 Assay Protocol Summary:
# 3T3 Gli1-Luc cells were dispensed at 2,000 per well in 5uL of culture medium into white solid bottom 1536-well plates (Greiner Bio-One, Monroe, NC) using a Multidrop Combi (Thermo Scientific, Waltham, MA) dispenser. The assay plates were incubated at 37 C and 5% CO2 for 4hr, and then 23nL of compounds dissolved in DMSO and positive control were transferred using a Pintool station (Wako, San Diego, CA). The assay plates were incubated at 37C and 5% CO2 for 24hr. For viability read, after 23hr of compound treatment, 1uL of CellTiter-Fluor reagent (Promega Corporation, Madison, WI) was added to each well of the assay plates using Flying Reagent Dispenser (FRD, Aurora Discovery, San Diego, CA) and incubated the assay plates at 37C for 1hr. The fluorescence signal was quantified using a ViewLux plate reader (Perkin Elmer, Shelton, CT).
# Potency is read from the fitted curve at half-maximal effect.
row,Compound,Potency
1,C=C(C)C(=O)OCCCCCCCCCCCC,inactive
2,CC1(C)O[C@@H]2C[C@H]3[C@@H]4C[C@H](F)C5=CC(=O)CC[C@]5(C)[C@H]4[C@@H](O)C[C@]3(C)[C@]2(C(=O)CO)O1,inactive
3,c1ccc2[nH]cnc2c1,inactive
4,NC(=O)NNc1ccccc1,inactive
5,CC1(C)CC(N=C=O)CC(C)(CN=C=O)C1 (stereo not given),inactive
6,CCc1ccccc1O,inactive
7,NCCc1ccc(O)c(O)c1,24.4 µM (active) and inactive
8,O=C(O)c1ccc([N+](=O)[O-])cc1,inactive
9,CC(C)(CO)COC(=O)C(C)(C)CO,inactive
10,C/C=C(C)/C=C/C=C(C)C,inactive
11,NCCNCCNCCNCCN,inactive
12,Cc1cc(Cc2ccc(N)c(C)c2)ccc1N,inactive
13,CC1=C(CC(=O)O)c2cc(F)ccc2/C1=C\c1ccc(S(C)=O)cc1 (stereo not given),inactive
14,CN(C)c1cccc(O)c1,inactive
15,CCCCCCCCCCCCN,27.3 µM (active) and inactive
16,O=C1CCCCC1,inactive
17,O=[N+]([O-])c1cccc(Cl)c1,inactive
18,Cc1ccc(N)c(S(=O)(=O)O)c1,inactive
19,Oc1ccc2ccccc2c1N=Nc1ccccc1,34.3 µM (active)
20,CC1=CC[C@H]2C[C@@H]1C2(C)C,inactive

row,Compound,Potency
1,Cc1ccc(C(=O)O)o1,inactive
2,CC(C)(C)C(=O)C1C(=O)c2ccccc2C1=O,inactive
3,C[C@@H](O)[C@H]1C(=O)N2C(C(=O)O)=C(S[C@@H]3CN[C@H](C(=O)N(C)C)C3)[C@H](C)[C@H]12,inactive
4,Oc1c(Cl)cc(Cl)c(Cl)c1Cl,inactive
5,Cc1cc(NS(=O)(=O)c2ccc(N)cc2)no1,inactive
6,O=c1c(-c2ccc(O)cc2)coc2cc(O)ccc12,inactive
7,CC1Cc2ccccc2N1NC(=O)c1ccc(Cl)c(S(N)(=O)=O)c1 (stereo not given),inactive
8,CCCCCC/C=C/CCCCCCCC(=O)O,inactive
9,CC(=O)CCc1ccccc1,inactive
10,C=C1CC[C@H](O)CC1=C/C=C1\CCC[C@]2(C)[C@@H]([C@H](C)/C=C/[C@H](C)C(C)C)CC[C@@H]12,inactive
11,O=C(Cl)c1c(Cl)c(Cl)c(C(=O)Cl)c(Cl)c1Cl,inactive
12,CC#C[C@]1(O)CC[C@H]2[C@@H]3CCC4=CC(=O)CCC4=C3[C@@H](c3ccc(N(C)C)cc3)C[C@@]21C,inactive
13,C=C(C#N)C(=O)OCC,inactive
14,OC[C@@H](O)[C@H](O)[C@H](O)[C@@H](O)CO,inactive
15,CCCCNC(N)=O,inactive
16,O=Nc1ccc(O)cc1,inactive
17,CCOC(=O)/C=C\C(=O)OCC,inactive
18,Cn1c([N+](=O)[O-])cnc1COC(N)=O,inactive
19,OCCOCCOCCOCCO,inactive
20,Clc1cc(Cl)c(Cl)cc1Cl,inactive
